Laboratory results from PubChem BioAssay (NCATS).
Inconclusive results are not listed. Calls of active or inactive are those of the source. Unless noted, calls follow the shape of the dose curve; as a rule, active = well fitted curve in the direction sought with a large enough effect; inconclusive = small, poorly fitted or top-dose-only effect, or another doubt; inactive = no such curve, though single readings can be large; an effect the other way counts as inactive or inconclusive.

Key:
[1] = target: Lysosomal acid glucosylceramidase (Homo sapiens) (UniProt P04062); assay: Glucocerebrosidase-p2 (AID 348; in the data active = potency below about 10 µM; also: potency is read from the fitted curve at half-maximal effect); details: purified GBA, blue fluorogenic substrate, 40 min
Method in brief: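 Normal human glucocerebrosidase (0.2 nM) with blue fluorogenic substrate (80 uM final) in citrate/phosphate pH 5.9 with 10mM sodium taurocholate, 0.01% tween-20; 40 min RT, NaOH/glycine stop; fluorescence Ex 365/Em 440; AC50 from a titration from 0.6 nM upwards.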

[2] = AP1 Signaling Pathway (AID 357; active = well fitted curve in either direction with a large enough effect, not every such curve was filed as active;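 also: ME-180 reporter cells stimulated with EGF at its EC50 level; % is scaled to controls: 0 for no effect and ±100 for the full control effect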); details: ME-180 AP-1-bla reporter, EGF-induced, beta-lactamase ratio, 5 h; at 7.69 µM (top of the series) unless noted
Method in brief: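 Beta-lactamase reporter under AP-1 response element, ME-180 background. Stimulus: EC50 EGF. Compound exposure 5 h, 37 °C. Detection: CCF4, 2.5 h RT, 460/530 nm. Values: AC50 from titration.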

[3] = target: Cytochrome P450 1A2 (Homo sapiens) (UniProt P05177); assay: p450-cyp1a2 (AID 410; calls by dose curve; also: potency is read from the fitted curve at half-maximal effect;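 as to activity change, negative = inhibition: -100% = full effect of reference inhibitor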); details: recombinant CYP1A2, luciferin-ME demethylation, luminescence; series mostly up to 57 µM
Method in brief: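 O-Demethylation of luciferin 6' methyl ether by human CYP1A2 is monitored as luciferase luminescence. Substrate sits at Km (100uM); enzyme is 20nM. Values are scaled to 57 uM furafylline as maximal inhibition.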

[4] = NFAT Signaling Pathway (AID 444; active = well fitted curve in either direction with a large enough effect, not every such curve was filed as active;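 also: carbachol stimulus at about its EC50 of 1 µM final; % is scaled to controls: 0 for no effect and ±100 for the full control effect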); details: Jurkat NFAT-bla M1, carbachol, beta-lactamase ratio, 5 h; at 7.69 µM (top of the series) unless noted
Method in brief: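 Read-out: CCF4 FRET ratio (460 nm/530 nm) after 1 h RT dye loading, used for %activity and AC50 from titration series. Cells: Jurkat NFAT-β-lactamase/M1 line, treated with compound plus 1 uM carbachol for 5 h, 37 °C.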

[5] = target: Glucocorticoid receptor (Homo sapiens) (UniProt P04150); assay: GR-GFP Redistribution (AID 450;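 active = compounds whose dose series gives a full or clear partial fitted curve of increased nuclear translocation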; also: potency is read from the fitted curve at half-maximal effect); details: U2OS GR-GFP nuclear translocation, laser cytometry, 2 h
[6] = target: Glucocorticoid receptor (Homo sapiens) (UniProt P04150); assay: GR-EFC Redistribution (AID 451; calls by dose curve; also: potency is read from the fitted curve at half-maximal effect); details: CHO-K1 GR-EFC translocation, beta-gal luminescence, 2 h
Method in brief: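 Translocation of GR-ED fusion to nuclear EA restores b-gal, read by luminescence after 1 h room-temperature detection. Engineered CHO-K1 biosensor cells, 1,000/well, exposed 2 h at 37 C to titrations up to 46 uM final.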

[7] = target: Mitogen-activated protein kinase 10 (Mus musculus) (UniProt Q61831); assay: JNK3 AlphaScreen Assay (AID 530; active = well fitted curve in either direction with a large enough effect, not every such curve was filed as active;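 also: kinase came from lysate of stimulated human HepG2 cells; signal reports phosphorylation of biotinylated GST-cJun 1-79 at Ser73 with 10 µM ATP; % is scaled to controls: 0 for no effect and ±100 for the full control effect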); details: JNK3 lysate, c-Jun phosphorylation; series mostly up to 57.1 µM
Method in brief: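 qHTS titrations with 15 min compound pre-incubation before adding ATP (10 uM final). Read-out: AlphaScreen of Ser73-phosphorylated biotin-GST-cJun using HepG2 lysate JNK3 activated by IL-1β and TNFα.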

[8] = target: 3',5'-cyclic-AMP phosphodiesterase 4B (Homo sapiens) (UniProt Q07343); assay: qHTS Assay for Inhibitors of PDE-IV (AID 607; active = well fitted activation curve with a large enough effect in the main read-out, with a control signal flat, not every such curve was filed as active; also: % of control where 0% means no effect); details: HEK293 ACTOne CNG channel cells, membrane potential fluorescence; series mostly up to 22.9 µM
Method in brief: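 Live HEK293 cells with a modified cyclic nucleotide-gated (CNG) channel report intracellular cAMP via membrane-potential dye fluorescence (ex 535/em 590 nm). Endogenous PDE-IV was targeted. Compounds were tested at up to 22.9 uM final; RO 20-1724 100 uM served as control.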

[9] = target: Cytochrome P450 3A4 (Homo sapiens) (UniProt P08684); assay: qHTS Assay for Activators of Cytochrome P450 3A4 (AID 885); details: recombinant CYP3A4, Luciferin-PPXE luminescence, 60 min; series mostly up to 57.1 µM; also: nearly all actives have a fitted effect of over 65% in size; also: potency is read from the fitted curve at half-maximal effect
Method in brief: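 Using 20nM recombinant human CYP3A4 in potassium phosphate (200mM), substrate Luciferin-PPXE at 25uM, luminescent luciferin detection followed a 60-min RT NADPH reaction; data scaled to 57 uM ketoconazole.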

[10] = qHTS Assay for Lipid Storage Modulators (AID 1519; calls by dose curve); details: Drosophila S3 cells, BODIPY lipid droplet/cell ratio, laser cytometry, cells loaded with oleic acid; for activity change, negative = inhibition: at 57.5 µM (top of the series)
Method in brief: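 Cells seeded at 5,000 per well were treated with compounds over a concentration series and loaded with oleic acid (400 uM, as added). Lipid droplet fluorescence (488 nm excitation, 500-530 nm channel) was read by laser-scanning cytometry and normalized to 20 uM Triacsin C.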

[11] = target: Dual specificity protein kinase CLK4 (Homo sapiens) (UniProt Q9HAZ1); assay: qHTS Assay for Inhibitors of CDC-like Kinase 4 (ADP-FP Assay) (AID 1795); details: Transcreener ADP fluorescence polarization; series mostly up to 50 µM;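 also: recombinant human CLK4 phosphorylating RS repeat peptide at 1 µM ATP; % is scaled to controls: 0 for no effect and ±100 for the full control effect; nearly all actives have a fitted effect of over 60% in size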
Method in brief: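 Recombinant Clk4 (6.25 nM) phosphorylated 100 uM RS repeat peptide with 1 uM ATP in 25 mM Tris pH 7.5, 10 mM MgCl2, 0.5 mM EGTA, 2.5 mM DTT, 0.01% Triton X-100 for 1 h. ADP was detected by Transcreener ADP2 competitive fluorescence polarization after 30 min at room temperature.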

[12] = target: Ubiquitin carboxyl-terminal hydrolase 1 (Homo sapiens) (UniProt O94782); assay: Inhibitors of USP1/UAF1: Pilot qHTS (AID 504865); details: purified USP1/UAF1, Ub-rhodamine cleavage fluorescence; series mostly up to 54.9 µM;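 also: rhodamine fluorescence freed from ubiquitin-rhodamine substrate followed over time; top concentration of the series differs between compounds; % is scaled to controls: 0 for no effect and ±100 for the full control effect; nearly all actives have a fitted effect of over 35% in size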
Method in brief: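 USP1/UAF1 complex at 1 nM preincubated 15 min at room temperature with compound, then Ub-Rho substrate added at 150 nM final. Fluorescence (480/540 nm) read kinetically in 50 mM HEPES pH 7.8, 0.5 mM EDTA, 1 mM TCEP, 0.1 mg/ml BSA, 0.01% Tween-20.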

[13] = Primary qHTS for small molecule stabilizers of the endoplasmic reticulum resident proteome: Secreted ER Calcium Modulated Protein (SERCaMP) assay (AID 1508630); details: SH-SY5Y GLuc-SERCaMP (Gaussia luciferase released on ER calcium loss) secretion, thapsigargin, luminescence; series mostly up to 38.4 µM; also: % is scaled to controls: 0 for no effect and ±100 for the full control effect
Method in brief: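 The SH-SY5Y reporter protocol was run at 3 concentrations up to 38.3 uM (primary) or 11 concentrations (follow-up): 16 h compound, 100 nM thapsigargin for 4 h, then extracellular luciferase luminescence.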

[14] = Stat Signaling Pathway (AID 446; active = well fitted curve in either direction with a large enough effect, not every such curve was filed as active); details: ME-180 (cervical carcinoma) SIE beta-lactamase reporter, IL-6 stimulated, 5 h; at 7.69 µM (top of the series) unless noted
Method in brief: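 Overnight-plated ME-180 cells bearing a STAT Inducible Element beta-lactamase reporter; 5 h co-exposure to compound and 40 pM IL-6; values normalized to 300 pM IL-6 and 125 nM JAK inhibitor controls.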

[15] = target: Cytochrome P450 3A4 (Homo sapiens) (UniProt P08684); assay: qHTS Assay for Inhibitors and Substrates of Cytochrome P450 3A4 (AID 884); details: recombinant CYP3A4, Luciferin-PPXE luminescence; series mostly up to 57.1 µM; also: nearly all actives have a fitted effect of over 50% in size; also: potency is read from the fitted curve at half-maximal effect
Method in brief: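 Luminescent readout of luciferin produced by CYP3A4 (20 nM) dealkylation of Luciferin-PPXE, 25 uM (its KM). NADPH-driven reaction ran 60 min at RT after 10 min compound preincubation; data scaled to 57 uM ketoconazole as 100% inhibition.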

[16] = target: Cytochrome P450 2C19 (Homo sapiens) (UniProt P33261); assay: qHTS Assay for Inhibitors and Substrates of Cytochrome P450 2C19 (AID 899); details: recombinant CYP2C19, luciferin-H EGE luminescence; series mostly up to 57.1 µM; also: potency is read from the fitted curve at half-maximal effect; nearly all actives have a fitted effect of over 60% in size
Method in brief: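 Reactions contain 5nM enzyme, 10uM Luciferin-H EGE (KM) and 50mM KPO4; compound preincubates 10 min at 37C, NADPH regeneration starts turnover for 60 min. Luminescence after detection reagent gives activity.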

[17] = measured here: cell count channel max response
[18] = measured here: lipid channel max response

Cytochrome P450 1A2 (Homo sapiens), sequence (P05177 whole entry, looked up): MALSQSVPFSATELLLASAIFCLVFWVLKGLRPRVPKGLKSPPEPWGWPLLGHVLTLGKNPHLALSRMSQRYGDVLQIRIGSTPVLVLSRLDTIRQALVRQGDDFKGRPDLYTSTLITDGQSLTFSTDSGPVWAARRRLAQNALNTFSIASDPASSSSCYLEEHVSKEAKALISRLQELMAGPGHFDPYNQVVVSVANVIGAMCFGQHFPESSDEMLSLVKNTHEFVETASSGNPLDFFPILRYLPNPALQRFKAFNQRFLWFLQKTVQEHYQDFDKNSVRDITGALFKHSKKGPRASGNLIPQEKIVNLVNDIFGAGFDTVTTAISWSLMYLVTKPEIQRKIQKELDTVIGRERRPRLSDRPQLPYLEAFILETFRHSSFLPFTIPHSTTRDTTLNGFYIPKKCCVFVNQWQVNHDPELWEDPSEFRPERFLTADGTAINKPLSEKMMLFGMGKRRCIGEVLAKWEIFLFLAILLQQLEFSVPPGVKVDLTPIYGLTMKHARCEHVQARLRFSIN
Cytochrome P450 3A4 (Homo sapiens), sequence (P08684 whole entry, looked up): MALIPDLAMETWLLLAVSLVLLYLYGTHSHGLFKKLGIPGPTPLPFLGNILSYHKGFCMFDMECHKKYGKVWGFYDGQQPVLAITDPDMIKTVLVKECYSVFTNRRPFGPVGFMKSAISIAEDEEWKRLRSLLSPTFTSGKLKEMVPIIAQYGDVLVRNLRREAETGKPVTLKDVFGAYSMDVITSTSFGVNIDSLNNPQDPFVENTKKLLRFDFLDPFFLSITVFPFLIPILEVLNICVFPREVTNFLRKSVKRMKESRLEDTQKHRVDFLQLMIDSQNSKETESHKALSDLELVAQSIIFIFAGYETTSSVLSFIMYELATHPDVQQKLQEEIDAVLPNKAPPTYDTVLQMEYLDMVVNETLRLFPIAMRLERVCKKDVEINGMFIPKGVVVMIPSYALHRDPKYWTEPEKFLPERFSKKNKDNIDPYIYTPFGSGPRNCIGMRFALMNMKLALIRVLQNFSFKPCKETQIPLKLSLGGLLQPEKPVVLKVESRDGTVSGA
Ubiquitin carboxyl-terminal hydrolase 1 (Homo sapiens), sequence (O94782 whole entry, looked up): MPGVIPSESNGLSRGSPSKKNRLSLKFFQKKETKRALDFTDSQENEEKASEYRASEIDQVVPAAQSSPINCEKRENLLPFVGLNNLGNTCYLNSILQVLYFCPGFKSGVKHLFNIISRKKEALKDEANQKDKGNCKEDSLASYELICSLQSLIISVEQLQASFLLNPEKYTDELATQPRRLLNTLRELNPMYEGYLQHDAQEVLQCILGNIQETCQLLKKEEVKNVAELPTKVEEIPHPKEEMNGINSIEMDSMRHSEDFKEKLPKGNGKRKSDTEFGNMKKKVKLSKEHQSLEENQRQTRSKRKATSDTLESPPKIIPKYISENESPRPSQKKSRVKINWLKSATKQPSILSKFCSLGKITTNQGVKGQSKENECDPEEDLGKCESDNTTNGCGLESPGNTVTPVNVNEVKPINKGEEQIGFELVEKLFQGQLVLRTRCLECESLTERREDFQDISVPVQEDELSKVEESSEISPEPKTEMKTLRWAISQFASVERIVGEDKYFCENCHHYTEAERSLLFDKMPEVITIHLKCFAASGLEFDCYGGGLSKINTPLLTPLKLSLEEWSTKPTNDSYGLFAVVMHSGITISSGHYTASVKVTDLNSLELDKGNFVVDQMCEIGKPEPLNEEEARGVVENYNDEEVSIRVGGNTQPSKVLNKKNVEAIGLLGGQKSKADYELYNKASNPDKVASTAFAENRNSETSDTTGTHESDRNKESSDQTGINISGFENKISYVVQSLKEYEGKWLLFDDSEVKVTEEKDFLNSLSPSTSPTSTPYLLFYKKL
3',5'-cyclic-AMP phosphodiesterase 4B (Homo sapiens), sequence (Q07343 whole entry, looked up): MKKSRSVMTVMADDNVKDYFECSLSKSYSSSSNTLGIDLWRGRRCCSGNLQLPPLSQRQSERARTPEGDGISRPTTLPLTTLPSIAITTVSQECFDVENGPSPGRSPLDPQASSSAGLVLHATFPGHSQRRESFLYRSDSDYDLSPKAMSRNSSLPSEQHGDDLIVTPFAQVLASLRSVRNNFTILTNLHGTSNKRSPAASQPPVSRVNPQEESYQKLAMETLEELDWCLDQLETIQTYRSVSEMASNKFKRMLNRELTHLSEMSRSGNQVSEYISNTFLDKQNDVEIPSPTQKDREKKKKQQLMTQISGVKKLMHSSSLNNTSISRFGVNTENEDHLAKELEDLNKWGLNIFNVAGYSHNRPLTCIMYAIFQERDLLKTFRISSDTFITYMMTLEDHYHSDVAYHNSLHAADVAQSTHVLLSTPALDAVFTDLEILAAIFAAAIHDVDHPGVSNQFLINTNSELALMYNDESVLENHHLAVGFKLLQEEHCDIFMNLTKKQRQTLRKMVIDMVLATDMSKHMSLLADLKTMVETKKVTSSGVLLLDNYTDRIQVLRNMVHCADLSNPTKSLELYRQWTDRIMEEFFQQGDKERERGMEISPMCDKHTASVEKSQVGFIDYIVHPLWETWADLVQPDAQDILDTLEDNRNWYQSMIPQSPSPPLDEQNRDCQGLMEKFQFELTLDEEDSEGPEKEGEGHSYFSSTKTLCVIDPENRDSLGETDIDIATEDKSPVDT
Dual specificity protein kinase CLK4 (Homo sapiens), sequence (Q9HAZ1 whole entry, looked up): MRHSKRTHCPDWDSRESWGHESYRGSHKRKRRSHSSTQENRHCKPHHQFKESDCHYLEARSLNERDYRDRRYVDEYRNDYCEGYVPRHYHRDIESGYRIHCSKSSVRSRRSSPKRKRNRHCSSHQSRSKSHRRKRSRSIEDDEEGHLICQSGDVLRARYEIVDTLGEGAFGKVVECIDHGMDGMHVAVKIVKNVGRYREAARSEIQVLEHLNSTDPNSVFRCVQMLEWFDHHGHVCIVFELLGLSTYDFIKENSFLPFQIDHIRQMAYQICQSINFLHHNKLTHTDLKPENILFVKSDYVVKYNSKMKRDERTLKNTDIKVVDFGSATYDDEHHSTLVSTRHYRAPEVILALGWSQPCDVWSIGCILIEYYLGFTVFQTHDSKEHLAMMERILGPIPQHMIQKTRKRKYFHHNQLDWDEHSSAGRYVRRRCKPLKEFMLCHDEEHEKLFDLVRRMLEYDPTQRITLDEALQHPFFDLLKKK
Lysosomal acid glucosylceramidase (Homo sapiens), sequence (P04062 whole entry, looked up): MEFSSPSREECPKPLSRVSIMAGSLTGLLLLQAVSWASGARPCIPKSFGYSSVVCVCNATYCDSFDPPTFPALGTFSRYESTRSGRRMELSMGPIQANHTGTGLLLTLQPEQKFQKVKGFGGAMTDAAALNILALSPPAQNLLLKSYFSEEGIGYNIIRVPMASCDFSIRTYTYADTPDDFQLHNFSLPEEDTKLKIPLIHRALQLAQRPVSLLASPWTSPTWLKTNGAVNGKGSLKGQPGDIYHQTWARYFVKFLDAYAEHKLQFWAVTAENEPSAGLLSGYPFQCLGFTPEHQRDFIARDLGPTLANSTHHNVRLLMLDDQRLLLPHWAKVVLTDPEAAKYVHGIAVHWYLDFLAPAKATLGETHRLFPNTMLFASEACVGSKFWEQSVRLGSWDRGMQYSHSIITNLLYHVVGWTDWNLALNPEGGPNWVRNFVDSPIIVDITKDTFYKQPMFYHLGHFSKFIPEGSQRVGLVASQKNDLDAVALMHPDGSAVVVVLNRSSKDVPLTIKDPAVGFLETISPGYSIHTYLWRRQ
Glucocorticoid receptor (Homo sapiens), sequence (P04150 whole entry, looked up, the tested form may be a part): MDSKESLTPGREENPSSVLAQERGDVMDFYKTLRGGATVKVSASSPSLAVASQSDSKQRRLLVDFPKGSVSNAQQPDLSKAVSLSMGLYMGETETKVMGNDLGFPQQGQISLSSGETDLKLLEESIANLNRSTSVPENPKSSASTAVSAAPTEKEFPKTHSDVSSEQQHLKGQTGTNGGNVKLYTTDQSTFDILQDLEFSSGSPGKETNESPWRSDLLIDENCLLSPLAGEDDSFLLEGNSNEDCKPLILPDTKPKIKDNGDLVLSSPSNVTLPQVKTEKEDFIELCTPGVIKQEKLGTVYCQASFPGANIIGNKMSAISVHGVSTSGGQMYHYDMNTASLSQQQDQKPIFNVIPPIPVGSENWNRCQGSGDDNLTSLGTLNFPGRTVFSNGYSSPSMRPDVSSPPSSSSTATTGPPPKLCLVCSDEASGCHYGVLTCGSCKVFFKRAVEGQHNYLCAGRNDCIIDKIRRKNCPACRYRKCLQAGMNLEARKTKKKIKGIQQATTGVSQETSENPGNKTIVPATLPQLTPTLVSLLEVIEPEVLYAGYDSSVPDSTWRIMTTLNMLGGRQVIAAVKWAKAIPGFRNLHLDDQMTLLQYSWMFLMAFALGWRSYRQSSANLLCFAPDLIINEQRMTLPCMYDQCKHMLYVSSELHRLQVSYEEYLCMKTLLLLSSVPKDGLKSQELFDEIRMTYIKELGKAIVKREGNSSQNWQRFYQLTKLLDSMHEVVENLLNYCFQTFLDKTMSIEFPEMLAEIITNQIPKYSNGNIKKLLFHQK
Cytochrome P450 2C19 (Homo sapiens), sequence (P33261 whole entry, looked up): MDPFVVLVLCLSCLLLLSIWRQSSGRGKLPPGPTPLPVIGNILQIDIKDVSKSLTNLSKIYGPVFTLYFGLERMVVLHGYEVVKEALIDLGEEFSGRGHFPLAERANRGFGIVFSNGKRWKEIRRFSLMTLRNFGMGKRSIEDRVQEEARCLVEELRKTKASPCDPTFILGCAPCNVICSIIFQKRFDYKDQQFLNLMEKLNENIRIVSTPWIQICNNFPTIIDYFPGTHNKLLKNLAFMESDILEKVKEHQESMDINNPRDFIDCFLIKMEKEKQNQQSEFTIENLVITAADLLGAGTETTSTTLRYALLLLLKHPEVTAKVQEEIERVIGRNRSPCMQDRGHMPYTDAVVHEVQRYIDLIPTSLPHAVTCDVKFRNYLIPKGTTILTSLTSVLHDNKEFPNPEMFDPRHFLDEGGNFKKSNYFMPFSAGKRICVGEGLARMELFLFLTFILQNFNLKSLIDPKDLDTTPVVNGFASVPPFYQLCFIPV

COc1ccc(CNc2cc(-c3ccoc3)ncn2)c(OC)c1
31.5%: max response [10, 17]
inactive: Potency [1] > 11.4 µM | activity change, negative = inhibition [2] -15.9% | activity change, negative = inhibition [4] 0.143% | Potency [5] > 46 µM | Potency [6] > 46 µM | outcome [7] | Potency [8] | Potency [9] | activity change, negative = inhibition [10] 8.38% | Potency [11] | Potency [12] | Potency [13]
38.7%: max response [10, 18]
active: Potency [3] 15.8 µM

Cc1ccccc1-c1cc(N(C)C)ncn1
active: Potency [3] 2 µM | Potency [9] 15.8 µM
inactive: Potency [1] > 11.4 µM | activity change, negative = inhibition [2] -2.87% | activity change, negative = inhibition [4] -0.723% | activity, negative = inhibition [14] 7.1% | Potency [5] > 46 µM | Potency [6] > 46 µM | outcome [7] | Potency [8] | Potency [15] | activity change, negative = inhibition [10] 6.31% | Potency [11] | Potency [12] | Potency [13]
26.4%: max response [10, 18]
20.2%: max response [10, 17]

Cn1c(=O)c(-c2cccs2)nc2cncnc21
active: Potency [3] 1.26 µM | Potency [15] 7.94 µM
19.2%: max response [10, 18]
inactive: Potency [1] > 11.4 µM | activity change, negative = inhibition [2] 16% | activity change, negative = inhibition [4] 2.85% | activity, negative = inhibition [14] -17.1% | Potency [6] > 46 µM | outcome [7] | Potency [8] | Potency [9] | activity change, negative = inhibition [10] 2.77% | Potency [11] | Potency [12] | Potency [13]
18.7%: max response [10, 17]

CN1CCN(c2ncnc3ccc(-c4ccc(C(=O)N(C)C)cc4)cc23)CC1
25.5%: max response [10, 18]
23.5%: max response [10, 17]
inactive: Potency [1] > 11.4 µM | activity change, negative = inhibition [2] -10.8% | Potency [3] | activity change, negative = inhibition [4] 1.97% | activity, negative = inhibition [14] -6.95% | Potency [5] > 46 µM | Potency [6] > 46 µM | outcome [7] | Potency [8] | Potency [9] | activity change, negative = inhibition [10] 2.73% | Potency [11] | Potency [12] | Potency [13]

N#Cc1cccc(-c2cncnc2NCc2cccs2)c1
active: Potency [3] 1.58 µM | Potency [15] 1.26 µM | Potency [16] 7.94 µM
inactive: Potency [1] > 11.4 µM | activity change, negative = inhibition [2] -2.15% | activity change, negative = inhibition [4] -0.972% | activity, negative = inhibition [14] 3.27% | Potency [5] > 46 µM | Potency [6] > 46 µM | outcome [7] | Potency [9] | activity change, negative = inhibition [10] 6.17% | Potency [11] | Potency [12] | Potency [13]
18.5%: max response [10, 18]
15.7%: max response [10, 17]
